Records with an inconclusive call do not appear. The source made the active and inactive calls. Unless noted, the call rests on the fitted dose curve; in most records, active means well fitted curve in the direction sought with a large enough effect in the repeat runs; inconclusive means weak or mixed curves; inactive means no such curve, though single readings can be large; an effect the other way counts as inactive or inconclusive.
Experiments:
[1] = qHTS assay for small molecules that induce genotoxicity in human embryonic kidney cells expressing luciferase-tagged ATAD5 (AID 651632); further: nearly all actives have a fitted effect of over 15% in size; further: potency means the concentration at half of the fitted maximal effect
Method in brief: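 HEK293T cells carrying a luciferase reporter tagged to ATAD5 were exposed to compound or DMSO vehicle for 16 hr at 37C, 5% CO2. Amplite was added, and after 30 min at room temperature luciferase activity was read as a marker of ATAD5 induction.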

[2] = qHTS assay for small molecule agonists of the p53 signaling pathway - cell viability (AID 651633; calls by dose curve;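 further: p53RE-bla HCT reporter cells with a stable beta-lactamase p53 reporter; series mostly up to about 83 µM; nearly all actives have a fitted effect of over 30% in size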)
Method in brief: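 p53RE-bla cells, seeded at 4,000 per well and rested 5 h at 37 C/5% CO2, received compounds in DMSO for 16 h at 37 C. CellTiter-Glo was then added, and luminescence was read after 30 min at room temperature to gauge cytotoxicity.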

[3] = qHTS assay for small molecules that induce genotoxicity in human embryonic kidney cells expressing luciferase-tagged ATAD5 - cell viability (AID 651634; calls by dose curve; further: nearly all actives have a fitted effect of over 25% in size)
Method in brief: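 HEK293T cells expressing luciferase-tagged ATAD5 were exposed to compound or DMSO for 15.5 hr at 37C, 5% CO2. Viability was then read as live-cell protease activity by CellTiter-Fluor fluorescence after 30 min at 37C.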

[4] = qHTS assay for small molecule disruptors of the mitochondrial membrane potential (AID 720635); further: potency means the concentration at half of the fitted maximal effect
Method in brief: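 HepG2 cells (2,000/well) attached overnight at 37C, then took compound for 1 hr at 37C, 5% CO2. Mito-MPS dye was added for 30 min; fluorescence was read at 490/535 nm (monomers) and 540/590 nm (aggregates).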

[5] = qHTS assay to test for compound auto fluorescence at 590 nm (red) in HepG2 cells (AID 720674)
Method in brief: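 Intrinsic compound fluorescence in the red window (Ex/Em 540/590 nm) is measured in attached HepG2 cells exposed for 1 hr, DMSO vehicle as baseline, benchmarked to Rose Bengal sodium.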

[6] = qHTS assay to test for compound auto fluorescence at 460 nm (blue) in HEK293 cells (AID 720678)
Method in brief: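 Blue-channel (Ex/Em 405/460 nm) intensity measured in HEK293 cultures after overnight compound exposure at 37C; signal expressed relative to triamterene. Cells plated 2,000 per well in 10% dialyzed FBS medium and allowed 4-5 hr to attach.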

[7] = qHTS assay to test for compound auto fluorescence at 590 nm (red) in HEK293 cells (AID 720679)
Method in brief: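 Red-channel autofluorescence (Ex/Em 540/590 nm; Rose Bengal sodium reference) was measured after overnight 37C, 5% CO2 exposure of attached HEK293 cells, 2,000 per well in medium with 10% dialyzed FBS.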

[8] = qHTS assay for small molecule disruptors of the mitochondrial membrane potential - cell viability (AID 720634; calls by dose curve;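 further: human HepG2 liver cancer cells; series mostly up to about 83 µM; nearly all actives have a fitted effect of over 20% in size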)
Method in brief: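 HepG2 cells seeded overnight at 37 C, then exposed to compound or DMSO for 1 hr at 37 C, 5% CO2. m-MPI dye added, then CellTiter-Glo for 30 min at room temperature; viability read as ATP luminescence.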

[9] = qHTS assay to test for compound auto fluorescence at 535 nm (green) in HepG2 cells (AID 720675)
On the % scale 0 is the no-effect control and ±100 the full control effect.

Nc1ccncc1N
inactive: Potency [1] | Potency [2] | Potency [3] | Potency [4] | outcome [5] | outcome [6] | outcome [7]

CCCCCCCC1CCCC1=O (centres undefined)
inactive: Potency [1] | Potency [2] | Potency [3] | outcome [8] | outcome [9] | outcome [7]

NCCCC(N)(C(=O)O)C(F)F (centres undefined)
inactive: Potency [1] | Potency [3] | outcome [8] | outcome [5] | outcome [9] | outcome [6] | outcome [7]

CO[C@@]1(NC(=O)C(C(=O)O)c2ccc(O)cc2)C(=O)N2C(C(=O)O)=C(CSc3nnnn3C)CO[C@@H]21 (some centres undefined)
inactive: Potency [1] | Potency [2] | Potency [3] | fluorescence, % of fluorescein control [9] -0.0745% [at 18.6 µM] | fluorescence, % of triamterene [6] 0.184% [at 18.6 µM] | fluorescence, % of fluorescent control [7] 0.0051% [at 18.6 µM]

COC(=O)Nc1ccc(Cl)c(Cl)c1
active: Potency [4] 60.8 µM
inactive: Potency [1] | Potency [2] | Potency [3] | outcome [5] | outcome [9] | outcome [6] | outcome [7]

O=C(c1ccccc1)C1(O)CCCCC1
inactive: Potency [1] | Potency [2] | Potency [3] | Potency [4] | outcome [9] | outcome [6] | outcome [7]

CC(=O)OCC(=O)[C@@]1(O)[C@H](C)C[C@H]2[C@@H]3CCC4=CC(=O)C=C[C@]4(C)[C@@]3(F)[C@@H](O)C[C@@]21C
inactive: Potency [1] | Potency [2] | Potency [3] | outcome [8] | outcome [5] | outcome [9] | outcome [7]

Nc1ccn([C@@H]2O[C@H](CO)[C@@H](O)[C@@H]2O)c(=O)n1
inactive: Potency [1] | Potency [2] | Potency [3] | outcome [5] | outcome [9] | outcome [6] | outcome [7]

O=C(O)CNC(=O)c1ccc(CO)o1
inactive: Potency [1] | Potency [2] | Potency [3] | outcome [8] | outcome [5] | outcome [6] | outcome [7]

CCCCS(=O)(=O)N[C@@H](Cc1ccc(OCCCCC2CCNCC2)cc1)C(=O)O
inactive: Potency [1] | Potency [2] | outcome [8] | Potency [4] | outcome [5] | outcome [9] | outcome [6] | outcome [7]

CNC(=O)Nc1ccc(Cl)c(Cl)c1
inactive: Potency [1] | Potency [2] | Potency [3] | outcome [5] | outcome [9] | outcome [7]
active: Potency [4] 15.4 µM

CCCCCC(=O)OCCc1ccccc1
inactive: Potency [1] | Potency [2] | Potency [3] | outcome [8] | outcome [5] | outcome [9] | outcome [7]

O=C(O)c1cn(C2CC2)c2cc(N3CCNCC3)c(F)cc2c1=O
inactive: Potency [1] | Potency [2] | Potency [3] | Potency [4] | fluorescence, relative to Rose Bengal [5] -0.332% [at 18.6 µM] | fluorescence, % of triamterene [6] 0.0142% [at 18.6 µM] | fluorescence, % of fluorescent control [7] -0.0071% [at 18.6 µM]

NC(N)=NCCN1CCCCCCC1
inactive: Potency [1] | Potency [3] | outcome [8] | fluorescence, relative to Rose Bengal [5] 0.248% [at 18.6 µM] | fluorescence, % of fluorescein control [9] 0.0444% [at 18.6 µM] | fluorescence, % of triamterene [6] -0.176% [at 18.6 µM] | fluorescence, % of fluorescent control [7] -0.493% [at 18.6 µM]

CN1CCC(=C2c3ccccc3CCc3cccnc32)CC1
inactive: Potency [1] | Potency [3] | outcome [8] | Potency [4] | outcome [5] | outcome [7]

Nc1ccn([C@@H]2O[C@H](CO)[C@@H](O)C2O)c(=O)n1 (some centres undefined)
inactive: Potency [1] | Potency [2] | Potency [3] | outcome [9] | outcome [6] | outcome [7]

CCOC(=O)OC(C)OC1=C(C(=O)Nc2ccccn2)N(C)S(=O)(=O)c2ccccc21 (centres undefined)
active: Potency [1] 3.35 µM
inactive: Potency [2] | Potency [3] | outcome [5] | outcome [9] | outcome [6] | outcome [7]

CC1=C(C/C=C(\C)CCC[C@H](C)CCC[C@H](C)CCCC(C)C)C(=O)c2ccccc2C1=O
inactive: Potency [1] | Potency [2] | Potency [3] | outcome [8] | outcome [5] | outcome [7]

CCCCCCCCCCCCSC
inactive: Potency [1] | Potency [2] | Potency [3] | outcome [8] | outcome [5] | outcome [9] | outcome [6] | outcome [7]

CC(C)C1CCC(O)CC1 (centres undefined)
inactive: Potency [1] | Potency [2] | Potency [3] | outcome [5] | outcome [9] | outcome [6] | outcome [7]

O=C(c1ccccc1O)c1ccccc1O
active: Potency [4] 12.1 µM
inactive: Potency [1] | Potency [3] | outcome [8] | outcome [5] | outcome [9] | outcome [6] | outcome [7]

NC(=O)N[C@@H](CCC(=O)O)C(=O)O
inactive: Potency [1] | Potency [3] | outcome [8] | Potency [4] | outcome [5] | outcome [9] | outcome [7]

CC(C)=CCC/C(C)=C/C#N
inactive: Potency [1] | Potency [2] | Potency [3] | outcome [8] | outcome [9] | outcome [7]

Source: PubChem BioAssay (Tox21)
